DAX1 inh-1: inhibits human nuclear receptor DAX1. P51843. HEK293 Gal4-DAX1 luciferase reporter, luminescence. inhibition, % at 6.75 µM. 0.99% of 340,000 active;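 active = inhibition above the mean over all tested compounds plus 3 SD, cut at about 4.2% in these data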;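 note: 0% = DAX1-transfected cells with DMSO and 100% = empty-vector control cells with DMSO; inhibition shows as a rise in luminescence from relieved DAX1 repression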
Target sequence (P51843 207-470 limits assumed): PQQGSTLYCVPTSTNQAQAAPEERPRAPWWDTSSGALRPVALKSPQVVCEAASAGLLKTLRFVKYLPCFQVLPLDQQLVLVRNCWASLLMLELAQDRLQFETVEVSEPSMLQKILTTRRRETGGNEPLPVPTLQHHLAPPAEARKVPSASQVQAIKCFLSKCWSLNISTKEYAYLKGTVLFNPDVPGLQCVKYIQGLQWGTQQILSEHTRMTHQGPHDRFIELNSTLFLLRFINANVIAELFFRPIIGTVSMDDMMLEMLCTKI
ssDAF-12 act: activates DAF-12 receptor from parasite S. stercoralis. HEK293 ssDAF-12/GRIP1 lit1-tk-luc reporter, luminescence; % of 3 µM dafachronic acid response. activation, % at 6.8 µM. 1% of 370,000 active. AID 652126;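 active = activation above the mean over all tested compounds plus 3 SD, cut at about 0.9% in these data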;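 note: 0% = DMSO-only wells and 100% = 3 µM delta7-dafachronic acid wells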
DAX1 inh-2: blocks DAX1 repression of SF-1 activated StAR promoter; HEK293T StAR-luciferase reporter, SF-1/DAX-1 repression relief; inhibition, % at 6.8 µM; 1.1% of 370,000 active;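 active = inhibition above the mean over all tested compounds plus 3 SD, cut at about 3.6% in these data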;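 note: 0% = DAX-1 cells with DMSO and 100% = cells lacking DAX-1 with DMSO; higher inhibition means more luminescence from relief of DAX-1 repression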
hcDAF-12 act: activates DAF-12 receptor from parasite H. contortus; 1.4% of 370,000 active; activation, % at 6.8 µM; HEK293 hcDAF-12 lit1-tk-luc reporter, luminescence; 0% DMSO, 100% Δ7-dafachronic acid;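 active = activation above the mean of all tested compounds plus 3 SD, cut at about 5.5% in these data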;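 note: 100% = response to 3 µM Δ7-dafachronic acid high control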
hgDAF-12 ag: agonists of H. glycines DAF-12 nuclear receptor; HEK293 GAL4-hgDAF12 UAS-luciferase reporter, agonist luminescence; normalized to butyrate control; 1.8% of 370,000 active; activation, % at 6.8 µM;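 active = activation above a cutoff set at the mean of all screened compounds plus 3 SD, cut at about 10% in these data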;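 note: 0% = DMSO wells and 100% = sodium butyrate wells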
DAX1 inh confirm: confirmation of human DAX1 (NR0B1) inhibitors. shares compounds with DAX1 inh-2. HEK293T StAR-promoter luciferase reporter, SF-1/DAX-1 repression. inhibition, % at 6.8 µM. 87% of 2,400 active. AID 652134;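 active = inhibition above the average of every tested compound plus 3 SD, cut at about 3.8% in these data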;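 note: 0% = DAX-1 cells with DMSO and 100% = no DAX-1 control cells with DMSO; active compounds raise luminescence by relieving repression of the StAR reporter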
SF1 AF2mut Luc: counter-screen for DAX1 inhibitors: nonselective inhibitors with SF-1 AF2 mutant. shares compounds with DAX1 inh-2. HEK293 StAR-luciferase, luminescence. inhibition, % at 6.8 µM. 78% of 2,400 active. AID 652136;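 active = inhibition above the mean of all tested compounds plus 3 SD, cut at about 3% in these data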;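 note: 0% = DAX-1 transfected cells with DMSO and 100% = cells without DAX-1 with DMSO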
LXRb hcDAF ctr: LXR-beta agonism as hcDAF-12 counter-screen. shares compounds with hcDAF-12 act. HEK293 Gal4-LXR tk-luc reporter, luminescence, 24 h; normalized: DMSO 0%, positive control 100%. activation, % at 6.8 µM. 3,400 tested, under 10 active. AID 743027;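 active = mean percent activation of the reporter above a cutoff set as the average over tested compounds plus their standard deviation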
hcDAF12 ag: hcDAF-12 agonism, confirmation assay; 61% of 3,400 active; HEK293 hcDAF-12 lit1-tk-luc reporter, luminescence; % of Δ7-dafachronic acid response; shares compounds with hcDAF-12 act; activation, % at 6.8 µM;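 active = mean activation across triplicate tests above the threshold derived from the earlier primary screen, cut at about 5.5% in these data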;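 note: 0% = DMSO only wells and 100% = 3 µM Δ7-dafachronic acid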
hgDAF12 conf: confirmation of H. glycines DAF-12 agonists. shares compounds with hgDAF-12 ag. HEK293 GAL4-hgDAF12 luciferase reporter, agonist mode; percent of butyrate response. activation, % at 6.8 µM. 80% of 3,300 active;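 active = mean activation over triplicate wells above the hit cutoff derived from the earlier primary screen, cut at about 11% in these data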;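 note: 0% = DMSO low control and 100% = 2 mM sodium butyrate high control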
LXRb DAF12 ctr: activates human LXR-beta, counter-screen for DAF-12 agonists; shares compounds with hgDAF-12 ag; 3,300 tested, under 10 active; HEK293 Gal4-LXR luciferase reporter, 24 h; activation, % at 6.8 µM;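 active = mean activation of the triplicate above a set limit carried over from the primary screen, none filed active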
* = called active by the depositor. Hits are enriched below; roughly 4.1% of the tested compounds scored in any of these assays.

How did COc1ccc(CNc2nc3ccccc3n2C)c(OC)c1 do in these assays?
DAX1 inh-1: 0; ssDAF-12 act: -1; DAX1 inh-2: 6.4*; hcDAF-12 act: 3; hgDAF-12 ag: 13*; DAX1 inh confirm: 12*; SF1 AF2mut Luc: 7.4*; hgDAF12 conf: 15*; LXRb DAF12 ctr: 0

How did CC(C)(C)c1ccc(/C=N/NC(=O)C2CCCC2)cc1 do in these assays?
DAX1 inh-1: 2; ssDAF-12 act: 0; DAX1 inh-2: 3; hcDAF-12 act: 1; hgDAF-12 ag: 6

What do the screens show for `Fc1cccc(/C=N/Nc2ncnc3nc[nH]c23)c1`?
DAX1 inh-1: 0; ssDAF-12 act: -1; DAX1 inh-2: 3; hcDAF-12 act: 2; hgDAF-12 ag: 1

What do the screens show for `CCCC(=O)Nc1nc(-c2ccc3c(c2)OCCO3)cs1`?
DAX1 inh-1: 3; ssDAF-12 act: -1; DAX1 inh-2: 5.6*; hcDAF-12 act: 4; hgDAF-12 ag: 14*; DAX1 inh confirm: 6.5*; SF1 AF2mut Luc: 4.8*; hgDAF12 conf: 11*; LXRb DAF12 ctr: 1

What do the screens show for `Cc1ccc(-c2nc3ccc([N+](=O)[O-])cc3[nH]2)cc1`?
DAX1 inh-1: -2; ssDAF-12 act: 0; DAX1 inh-2: 9.2*; hcDAF-12 act: 7.1*; hgDAF-12 ag: 18*; DAX1 inh confirm: 14*; SF1 AF2mut Luc: 6.7*; LXRb hcDAF ctr: 1; hcDAF12 ag: 7.1*; hgDAF12 conf: 18*; LXRb DAF12 ctr: 1

How did CC(=O)Oc1ccc(/C=N/NC(=S)Nc2ccccc2)cc1 do in these assays?
DAX1 inh-1: 3; ssDAF-12 act: 0; DAX1 inh-2: 5.0*; hcDAF-12 act: 6; hgDAF-12 ag: 17*; DAX1 inh confirm: 15*; SF1 AF2mut Luc: 8.4*; hgDAF12 conf: 16*; LXRb DAF12 ctr: 1

What do the screens show for `CC1CCCN(C(=O)c2ccc(-c3ccccc3Cl)o2)C1` (stereo not given)?
DAX1 inh-1: 4; ssDAF-12 act: 0; DAX1 inh-2: 7.8*; hcDAF-12 act: 2; hgDAF-12 ag: 18*; DAX1 inh confirm: 12*; SF1 AF2mut Luc: 6.3*; hgDAF12 conf: 15*; LXRb DAF12 ctr: 1

How did CC(C)NC(=O)c1ccc(NC(=O)CC2SC(N3CCCC3)=NC2=O)cc1 (stereo not given) do in these assays?
DAX1 inh-1: 0; ssDAF-12 act: -2; DAX1 inh-2: -1; hcDAF-12 act: 0; hgDAF-12 ag: 2

Results for Cc1c(N=C2C=C(Br)C(=O)C(Br)=C2)c(=O)n(-c2ccccc2)n1C ?
DAX1 inh-1: 3; ssDAF-12 act: -2; DAX1 inh-2: 0; hcDAF-12 act: -1; hgDAF-12 ag: -4

Results for Cc1ccc2nc(-c3ccc(F)cc3)c(CC3CCCCC3)n2c1 ?
ssDAF-12 act: 1.5*; DAX1 inh-2: 6.6*; hcDAF-12 act: 9.7*; hgDAF-12 ag: 14*; DAX1 inh confirm: 3; SF1 AF2mut Luc: 5.0*; LXRb hcDAF ctr: 0; hcDAF12 ag: 5; hgDAF12 conf: 10; LXRb DAF12 ctr: 0

How did Fc1ccc(C2=CC(c3cccs3)n3nnnc3N2)cc1 (stereo not given) do in these assays?
DAX1 inh-1: 3; ssDAF-12 act: -1; DAX1 inh-2: 0; hcDAF-12 act: 3; hgDAF-12 ag: 4

Compound activity: PubChem, The Scripps Research Institute Molecular Screening Center
